In PubChem BioAssay AID623911 (Vanderbilt High Throughput Screening Facility, 2012):
The whole screen tested about 2,100 compounds, of which about 770 (37%) were called active. This is one part of the list. Unmarked numbers belong to inactive results.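 The calls were made as follows: active = by-eye trace score of 1 for enhancers or -1 for inhibitors, so actives lie on both sides (some results past the limit were not filed as active); inactive = score 0, or 3 fluorescent, or 4 baseline rise.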

Target: G protein-activated inward rectifier potassium channel 2 (Homo sapiens) + G protein-activated inward rectifier potassium channel 1 (Homo sapiens) (UniProt P48051+P48549)
Assay: GIRK1/2 thallium flux modulators, retest, confirmation, cell-based, HEK293 rmGlu8/hGIRK1/2, FluoZin-2 (AID 623911)
Details: HEK293 rmGlu8/hGIRK1/2, thallium flux FluoZin-2; actives lie on both sides; glutamate co-added at its EC20 level

Chain of G protein-activated inward rectifier potassium channel 2 (Homo sapiens) + G protein-activated inward rectifier potassium channel 1 (Homo sapiens) (P48051 whole entry, looked up): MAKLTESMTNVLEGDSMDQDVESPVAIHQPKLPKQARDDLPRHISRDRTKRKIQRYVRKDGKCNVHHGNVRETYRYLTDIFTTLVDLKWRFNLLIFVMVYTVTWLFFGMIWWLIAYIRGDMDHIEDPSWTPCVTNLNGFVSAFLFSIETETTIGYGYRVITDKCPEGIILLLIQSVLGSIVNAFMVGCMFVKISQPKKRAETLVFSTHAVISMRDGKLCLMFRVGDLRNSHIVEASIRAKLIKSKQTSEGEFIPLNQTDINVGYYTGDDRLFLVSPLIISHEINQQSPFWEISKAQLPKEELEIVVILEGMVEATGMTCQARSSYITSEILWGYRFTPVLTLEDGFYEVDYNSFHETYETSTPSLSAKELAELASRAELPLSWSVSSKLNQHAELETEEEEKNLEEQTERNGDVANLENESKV
Chain of G protein-activated inward rectifier potassium channel 2 (Homo sapiens) + G protein-activated inward rectifier potassium channel 1 (Homo sapiens) (P48549 whole entry, looked up): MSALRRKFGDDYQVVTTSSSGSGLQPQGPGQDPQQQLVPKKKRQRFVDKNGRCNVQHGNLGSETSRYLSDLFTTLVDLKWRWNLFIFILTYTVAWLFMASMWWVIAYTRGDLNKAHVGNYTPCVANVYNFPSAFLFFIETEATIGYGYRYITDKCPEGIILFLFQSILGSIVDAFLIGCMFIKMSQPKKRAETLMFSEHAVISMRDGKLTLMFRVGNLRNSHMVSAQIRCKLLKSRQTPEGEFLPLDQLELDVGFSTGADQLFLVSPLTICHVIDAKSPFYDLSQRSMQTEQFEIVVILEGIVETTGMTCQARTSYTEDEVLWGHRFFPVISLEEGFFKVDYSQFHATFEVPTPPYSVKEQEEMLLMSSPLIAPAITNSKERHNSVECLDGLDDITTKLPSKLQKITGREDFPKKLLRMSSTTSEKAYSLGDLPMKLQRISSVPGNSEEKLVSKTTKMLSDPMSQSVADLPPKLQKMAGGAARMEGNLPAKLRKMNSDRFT

SMILES	manual score
COc1cc(/C=C(\C#N)C(=O)Nc2cccnc2)ccc1OC(C)C	0
Cc1ccc(S(=O)(=O)CC(=O)Nc2ccc(S(=O)(=O)Nc3onc(C)c3C)cc2)cc1	-0.5
COc1ccc2nc(/N=C/c3c(C)[nH]n(-c4ccc(C)cc4)c3=O)sc2c1	1 (active)
CCCn1c(=N)n(CCOc2ccc(OC)cc2)c2ccccc21	-1 (active)
CCCCSc1nc(N)c(NC(=O)c2ccco2)c(=O)[nH]1	0
S=C(NCCc1ccccc1)Nc1ccc(Cl)cc1Cl	-0.5
Cc1cccc(OCC(=O)NC(=S)Nc2ccccc2N2CCOCC2)c1	0
CC(Oc1ccc(Cl)cc1)C(=O)NNC(=S)NC(=O)c1ccco1 (stereo unspecified)	1 (active)
C/C(=N\NC(=S)Nc1ccc(F)cc1)c1ccc2c(c1)OCCO2	1 (active)
Oc1[nH]c2ccccc2c1N=NC(=S)NCCc1ccccc1	0
Cc1ccc(C(=O)NC(=S)Nc2ccccc2C(F)(F)F)cc1	1 (active)
COc1cc2c(cc1NC(=O)COc1ccccc1OC)oc1ccccc12	0
CC1=CC(C)(C)n2c(O)c(N=NC(N)=S)c3cccc1c32	0
COC(=O)c1ccccc1NC(=S)NC(=O)COc1ccc(C)cc1	0
COc1ccc(C2=Nn3c(nnc3C3CCCCC3)SC2)cc1OC	0
Cn1c(=O)c(NCCc2ccccc2)c2c3c(cccc31)C(=O)c1ccccc1-2	3
O=C(Cc1ccccc1)N/N=C/c1cccn1-c1ccc([N+](=O)[O-])cc1	1 (active)
CCOc1ccc(Br)cc1/C(C)=N\NC1=NCCN1	-1 (active)
N#Cc1ccsc1NC(=O)CN1CCN(c2ccc(O)cc2)CC1	0
O=C(CCCc1nc(-c2ccc(Cl)cc2)no1)Nc1cccnc1	0
COC(=O)c1ccccc1NC(=S)NC(=O)c1ccccc1	1 (active)
CCOC(=O)C1=C(C)NC2=C(C(=O)CC(c3ccc(OC)c(OC)c3)C2)C1c1ccc(C)o1 (stereo unspecified)	0

SMILES	manual score
CC(C)(C)CC(=O)Nc1ccc(C(N)=O)cc1	0
CC(C)OC(=O)c1c(NS(=O)(=O)c2ccccc2)sc2c1CCCC2	1 (active)
N#CC1=C(N)SC(N)=C(C#N)C1CCc1ccccc1	0
CCCC(=O)n1nc(-c2ccccc2)nc1N	0
COc1cccc(/C=N/n2c(-c3cccs3)n[nH]c2=S)c1	1 (active)
CCOC(=O)c1ccc(N2C(=O)C(O)=C(C(C)=O)C2c2ccccc2)cc1 (stereo unspecified)	0
O=C(Nc1nnc(-c2cccs2)o1)c1cccc(Oc2ccccc2)c1	1 (active)
Cc1ccc(NC(=S)c2nc3ccccc3[nH]2)c(C)c1	1 (active)
COc1cccc(N(CC(=O)NCc2cccnc2)S(C)(=O)=O)c1	0
COc1ccccc1C(=O)NC(=S)NNC(=O)c1sc2ccccc2c1Cl	0
CC1CN(C2CC(C)(C)NC(C)(C)C2)CCC1=O (stereo unspecified)	0
CN1C=CC2=C(C#N)C(N)C(C#N)(C#N)[C@H](c3ccccc3)[C@H]2C1 (stereo partly specified)	1.5
CC(C)CN(C(=O)COC(=O)Cc1n[nH]c(=O)c2ccccc12)C1CCS(=O)(=O)C1 (stereo unspecified)	0
Cc1ccc([N+](=O)[O-])cc1NC(=S)NC(=O)c1ccco1	1 (active)
Cc1noc(C)c1S(=O)(=O)N1CCC(Cc2ccccc2)CC1	0
O=C(CN1C(=O)c2ccccc2C1=O)Nc1sc2c(c1C(=O)NCC1CCCO1)CCC2 (stereo unspecified)	0
Cc1cccc(C)c1NC1=NC(=S)N(c2ccc(N(C)C)cc2)C1(C)C	0
Cc1ccc(NC(=S)N=Nc2c(O)n(C)c3ccc(S(=O)(=O)N4CCOCC4)cc23)cc1	0
O=C(Nc1ccc2c(c1)OCCO2)NC12CC3CC(CC(C3)C1)C2	1 (active)
Cc1ccccc1Cn1c(=N)n(CC(=O)c2ccco2)c2ccccc21	-1 (active)
CCOc1ccccc1-c1c2cc(O)c(=O)cc-2oc2cc(O)c(O)cc12	0
CCc1ccc(C2=NN(c3ccc(S(N)(=O)=O)cc3)C(c3ccc(F)cc3)C2)cc1 (stereo unspecified)	0

SMILES	manual score
Fc1ccc(NC(=S)N/N=C/c2cccc(Br)c2)c(F)c1	0
Nc1c(-c2ccccc2)cnn1-c1ccc(C(=O)O)cc1	0
CCOc1ccc(-c2nnc(NC(=O)CCCOc3cccc(C)c3)o2)cc1	0
Cc1ccccc1NC(=S)c1nc2ccccc2[nH]1	1 (active)
Cc1ccc(NC(=O)CN2c3cccc4cccc(c34)S2(=O)=O)cc1S(=O)(=O)N1CCOCC1	1 (active)
CC(C)N(C(=O)CSc1ncnc2sc(-c3ccccc3)cc12)C(C)C	0
CCC(C)(C)NC(=O)C(c1ccc(F)cc1)N(Cc1ccco1)C(=O)c1cnccn1 (stereo unspecified)	0
S=C1Nc2cc(Cl)ccc2Sc2ccccc21	0.5
Cc1nc(/N=C(\N)NC(=O)c2ccccc2)nc2ccccc12	0
COC(=O)c1ccccc1NC(=O)Nc1cnccn1	0.5
CCOc1ccc(-n2c(SC(C)C(=O)OC)nc3c(c2=O)SCC3)cc1 (stereo unspecified)	-1 (active)
Cc1cccc(C(=O)NC(=S)NNC(=O)c2cccs2)c1	1 (active)
OC(CNCC1CCCO1)Cn1c2ccc(Br)cc2c2cc(Br)ccc21 (stereo unspecified)	0
COc1ccc(-c2nn(-c3ccccc3)cc2/C=N/n2cnnc2)cc1OC	0
CC(=O)c1c(C)[nH]c(C(=O)COc2cc(C)cc(C)c2)c1C	0
CCOC(=O)c1cc(-c2ccc(Cl)cc2)nc2c1c(C)nn2CCC#N	0
COc1ccc(C)cc1NC(=O)NCCC1=CCCCC1	1 (active)
COc1ccc(C(=O)NC(=S)N2CCC(C)CC2)cc1	1 (active)
CN(Cc1ccccc1)C(=S)NC(=O)c1ccc(-c2ccccc2)cc1	0
CN=C1SC(C(=O)O)CC(=O)N1C (stereo unspecified)	0
CC(C)(C)C1CCc2[nH]nc(C(=O)O)c2C1 (stereo unspecified)	0.5
O=C(NCCCN1CCN(c2cccc(Cl)c2)CC1)c1cccc(N2CCCC2=O)c1	0

SMILES	manual score
CCn1c(=NC(=O)CSC(C)=O)sc2ccccc21	0
CC1CCN(C(=S)NC(=O)c2ccccc2)CC1	1 (active)
O=C(c1ccc2nccnc2c1)N1CCN(Cc2ccc3c(c2)OCO3)CC1	1 (active)
Cn1c(N2CCCC2)nc2c1c(=O)n(Cc1ccc(Cl)cc1)c(=O)n2C	-0.5
CCC1CCCCN1CCCn1c(=S)[nH]c2ccccc2c1=O (stereo unspecified)	0
Cc1cc(/C=c2/sc3nc4ccccc4n3c2=O)c(C)n1-c1ccccn1	0
Cc1ccc(N=Nc2ccc(O)c3ncccc23)cc1	0
CCN1c2ccccc2-c2nc3ccccc3n2C1c1ccco1 (stereo unspecified)	0
CC(C)(C)c1ccc(CN2C3=NCCCN3c3ccccc32)cc1	-1 (active)
COc1ccc(/C=N/NC(=O)c2nc(-c3ccccc3)cc(-c3ccccc3)n2)cc1	0
N=c1c2c(ncn1CCN1CCOCC1)Oc1ccc3ccccc3c1C2c1ccccc1 (stereo unspecified)	-1 (active)
CCSc1nc(-c2ccccc2)c(C#N)c(=O)[nH]1	0
COc1ccc(NC(=O)C(=O)NNC(=O)c2cccs2)c(OC)c1	1 (active)
COCCN(C(=O)Cc1cccs1)C(C(=O)NCc1ccc(OC)cc1)c1ccccc1 (stereo unspecified)	0
CSCSC1=C(C#N)C(c2ccccc2Cl)C(C(C)=O)=C(C)N1 (stereo unspecified)	-1 (active)
Clc1ccccc1-c1nnc2sc(-c3ccc4c(c3)OCO4)nn12	0
CC1CCCN(S(=O)(=O)c2ccc(C(=O)Nc3nnc(-c4ccccc4Cl)o3)cc2)C1 (stereo unspecified)	1 (active)
Cc1cccn2c(=O)c(/C=N/O)c(N3CCCC3)nc12	0
Cc1onc(-c2ccccc2)c1C(=O)NC(=S)Nc1sc2c(c1C#N)CCCC2	1 (active)
S=c1nc[nH]c2c1sc1nc(-c3ccccc3)c3c(c12)CCCC3	1 (active)
CC(C)COn1c(=S)[nH]c2ccccc2c1=O	1 (active)
CCc1cc(C(=O)NNC(=S)Nc2cccc(C)c2)cs1	1 (active)

SMILES	manual score
C=CCNc1nc(N2CCCC2)nc2ccccc12	-1 (active)
S=C(N/N=C/c1ccccc1Cl)Nc1ccccc1	0.5
O=c1c2ccccc2[nH]c(=S)n1CCCN1CCN(C2CCCCC2)CC1	-1 (active)
CCc1c(O)nc(SCC(=O)Nc2ccc(OC)cc2)n(C2CCCCC2)c1=O	0
CCCCN(CCCC)c1ccc(C(=O)c2ccccc2C(=O)O)c(O)c1	0
CC(C)CNC(=S)NC(=O)c1ccc([N+](=O)[O-])cc1	1 (active)
CN(C)C(=O)CSc1cccc2cccnc12	0
CCn1c(-c2cc3c(C(F)(F)F)nn(C)c3s2)n[nH]c1=S	0
Cn1c(NCc2cccc(Br)c2)nc2ccccc21	-1 (active)
COc1ccc(S(=O)(=O)NCCC(=O)NC2CCCCCCC2)cc1	0
Cc1ccc2oc(=O)c3cnn(CC(=O)N4CCc5ccccc5C4)c3c2c1	0
CCCc1ccc(C(=O)N2CCN(c3ccccc3OCC)CC2)cc1	-1 (active)
CCCOc1ccc(/C=N/NC(=O)C(=O)Nc2ccccn2)cc1	0
CCSc1ccccc1C(=O)Nc1cccnc1	0
Cc1ccc(-c2cc(-c3cccs3)[nH]n2)c(O)c1	0
COC(=O)C(C)N(C(=O)c1cccc(Cl)c1)c1c(C)cccc1C (stereo unspecified)	-1 (active)
O=C(NC(=S)N1CCN(c2ccc([N+](=O)[O-])cc2)CC1)c1ccc(F)cc1	1 (active)
O=C(NC(=S)Nc1cccc(Cl)c1N1CCCC1)c1ccc(-c2cccc([N+](=O)[O-])c2)o1	0
